RPL19A TOR yeast: alters RPL19A-GFP fluorescence in TOR pathway yeast screen; S. cerevisiae RPL19A-GFP strain, flow cytometry, 3 h; hits give low values; percent response vs DMSO, % at 10 µM; hit rate 0.3% among 330,000; AID 2025;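 active means percent response vs DMSO below 50%; inconclusive means fewer than 70 events counted for the yeast strain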;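 further: median channel GFP fluorescence of the barcoded RPL19A-GFP strain; ratio of sample median GFP to plate DMSO average so 100% = DMSO; lower means less RPL19A-GFP as with rapamycin TOR inhibition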
MEP2 TOR yeast: modulators of TOR pathway MEP2-GFP in S. cerevisiae. S. cerevisiae MEP2-GFP strain, flow cytometry GFP, 3 h; 100% = DMSO control level. GFP response vs DMSO, % at 10 µM. hit rate 0.51% among 330,000;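 active means GFP response versus DMSO above a set limit, roughly screen mean plus 3 SD, cut at about 180% in these data; inconclusive means fewer than 70 cells counted for a yeast strain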;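 further: median GFP fluorescence of the barcode-gated MEP2-GFP cells per well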
LAP4 TOR yeast: alters LAP4-GFP fluorescence in TOR pathway yeast screen. S. cerevisiae LAP4-GFP multiplex, flow cytometry GFP, 3 h; median GFP as percent of DMSO wells. GFP response vs DMSO, % at 10 µM. hit rate 0.34% among 320,000. AID 2023;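 active means GFP response vs DMSO above a set limit, about the screen mean plus 3 SD, cut at about 150% in these data; inconclusive means under 70 cell events counted for the yeast strain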
AGP1 TOR yeast: alters AGP1-GFP fluorescence in TOR pathway yeast screen; S. cerevisiae AGP1-GFP multiplex flow cytometry, 3 h; GFP as percent of DMSO wells; GFP response vs DMSO, % at 10 µM; hit rate 0.02% among 320,000;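 active means GFP response relative to DMSO above a set limit, near screen average plus 3 SD, cut at about 150% in these data; inconclusive means fewer than 70 cells counted for the yeast strain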;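 further: median GFP channel fluorescence of the gated AGP1 strain per well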
Myeloid diff MLP: promotes myeloid progenitor differentiation; ER-HoxA9 myeloid progenitors, lysozyme-GFP differentiation, flow cytometry; calls only at 10 µM; hit rate 1% among 360,000;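 active means normalized GFP-positive differentiation at or above the plate's own cutoff, the solvent-only control mean plus 3 SD; inconclusive means no clear call, values can overlap the other calls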;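 further: cells exposed to compound for four days before flow analysis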
CIT2 TOR yeast: alters CIT2-GFP fluorescence in TOR pathway yeast screen | S. cerevisiae CIT2-GFP strain, flow cytometry, 3 h; 100 means same as DMSO wells | GFP response vs DMSO, % at 10 µM | hit rate 0.065% among 320,000;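 active means GFP response relative to DMSO above a set limit, near the screen mean plus 3 SD, cut at about 150% in these data; inconclusive means Fewer than 70 cells measured for a yeast strain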;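 further: ratio of well median GFP fluorescence to mean of DMSO wells on the plate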
* hit, by the source's call; i = inactive; ? = inconclusive; · = no result shown; + = active, no number; [ ] = remark or other dose. Shown are actives, neighbours in structure and some others; about 1.8% of the full set was active somewhere.

SMILES	RPL19A TOR yeast	MEP2 TOR yeast	LAP4 TOR yeast	AGP1 TOR yeast	Myeloid diff MLP	CIT2 TOR yeast
CN(C)c1c2ccccc2nc2c(F)c(F)c(F)c(F)c12	65	188*[may fluoresce violet]	68	?	i	?
CCOC(=O)c1sc(Nc2ccc(Br)cc2)nc1C	99	98	102	99	i	102
O=C(c1cccc([N+](=O)[O-])c1)N1CCN(c2cccc(Cl)c2)CC1	·	·	·	·	+	·
CCOC(=O)C(C)On1c(SC(C)C(=O)OCC)nc2ccccc2c1=O (configuration not stated)	98	102	107	102	i	103
Cc1cc(C)nc(SCC(=O)NCC2COc3ccccc3O2)n1 (configuration not stated)	102	102	102	104	i	94
CCOP(=O)(OCC)C(O)c1cc(OC)c(OC)c(OC)c1 (configuration not stated)	100	97	98	103	i	100
CC(=O)c1ccccc1NC(=O)COC(=O)c1ccccc1NC(=O)c1ccccc1	249	+[may fluoresce green]	986*[may fluoresce green]	224*[may fluoresce green]	i	720*[may fluoresce green]
O=C1CC(c2ccccc2)c2cc(O)ccc2O1 (configuration not stated)	104	103	101	101	i	108
COc1ccc(N2CCN(C(=O)CCc3nnc4ccc(N5CCCC5)nn34)CC2)cc1	69	190*	104	70	i	127
Cc1cc(NC(=O)c2cccc(S(=O)(=O)N3CCCCC3)c2)no1	100	104	105	104	i	90
O=C(CSC1=NC2(CCCCC2)N=C1c1ccccc1)Nc1ccc2c(c1)OCCO2	98	103	103	104	+	99
Cc1nn(CCc2nn[nH]n2)c2nc(-c3ccc(C4CCCCC4)cc3)cc(C(F)(F)F)c12	107	102	98	96	+	101
CCOC(=O)c1ccc(NC(=O)CN(C)S(=O)(=O)c2ccc(OC)cc2)cc1	98	103	96	102	+	102
CCOc1ccc(N2CC(C(=O)Nc3ccccc3N3CCOCC3)CC2=O)cc1 (configuration not stated)	38*[may fluoresce violet]	260*[may fluoresce violet]	88	24	i	?
O=C(COC(=O)c1cccc(S(=O)(=O)N2CCOCC2)c1)c1ccccc1	53	308*[may fluoresce violet]	75	15	?	?
O=C(NCc1ccco1)/C(=C\c1ccccc1)NC(=O)c1ccccc1	48*[may fluoresce violet]	?	76	?	i	?
CC(=O)Nc1ccc(S(=O)(=O)NNC(=S)NCc2ccco2)cc1	104	101	103	102	+	105
CCOC(=O)c1cc2c(ccn2C)n1CC(=O)N(Cc1ccccc1)c1ccccc1	98	97	91	100	+	94
OC[C@@H]1CN(Cc2ccc(-c3ccccc3)cc2)C[C@H](n2cnc3c(NCc4ccncc4)ncnc32)O1	·	·	·	·	i	·
O=C(/C(=C(\[O-])c1ccccc1)[n+]1ccc2ccccc2c1)c1ccccc1	93	90	99	89	+	79
Nc1c(C(=O)O)sc2nc(-c3ccccc3)cc(-c3ccc(F)cc3)c12	106	141	133	101	+	133
Cc1cc(N/N=C/c2ccc([N+](=O)[O-])o2)nc2ccccc12	100	95	106	97	+	97
Cn1c(O)c(N=Nc2ccccc2[N+](=O)[O-])c2ccccc21	105	108	100	91	i	101
CCCCn1c(NC(=O)c2ccccc2)c(C#N)c2nc3ccccc3nc21	·	·	·	·	+	·
CCN(CC)c1ccc2cc(-c3nc4ccccc4n3C)c(=O)oc2c1	97	100	108	93	?	88
Cn1cc(CNCc2ccccc2OCC(O)CN2CCc3ccccc3C2)cn1 (configuration not stated)	105	112	99	113	i	103
CN1/C(=C\C(=O)COC(=O)c2ccco2)C(C)(C)c2ccccc21	100	100	87	94	i	98
Nc1ccn([C@@H]2O[C@H](CNC(=O)[C@@H](Cc3cn(COCc4ccccc4)cn3)NC=O)[C@@H](O)[C@H]2O)c(=O)n1	·	·	·	·	i	·

Screening results deposited in PubChem BioAssay by NMMLSC.
